# Experimental data taken from PubChem BioAssay AID1159580 (chemical genetic matrix, 2015).
# Several values for one entry are separate records, joined by “and”; a condition that tells them apart may be missing. Identical values can stand only once. Among all 5,500 compounds or so, about 2,000 (36%) were called active. Not shown: some 18% with an inconclusive outcome. Rule as the data show it: active = normalized growth mostly below about 0.91 (no sharp cut-off); inconclusive = no clear call, values can overlap the other calls; inactive = mostly above about 0.92. The list shows a part of the results.
# Assay: chemical genetic growth profiling, strain panel (AID 1159580);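 also: tested at 20 µM; growth read once vehicle control cultures reached saturation at 30 °C; 1 = growth at the plate median or of vehicle wells; lower values mean less growth of the strain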
# Details: S. cerevisiae deletion strains, growth OD
smiles,measurement,setting,value
COc1ccc(-c2cc(=O)c3c(OC(C)=O)cc(OC(C)=O)cc3o2)cc1,normalized growth,"locus YAL013W, strain DEP1, stronger effect = lower value",0.955 (inactive)
same,normalized growth,"locus YAL021C, strain ccr4, stronger effect = lower value",0.947 (inactive)
same,normalized growth,"locus YAL026C, strain drs2, stronger effect = lower value",1.01 (inactive)
same,normalized growth,"locus YAL030W, strain snc1, stronger effect = lower value",0.99 (inactive)
same,normalized growth,"locus YBL061C, strain skt5, stronger effect = lower value",0.974 (inactive)
same,normalized growth,"locus YBR009C, strain hhf1, stronger effect = lower value",0.972 (inactive)
same,normalized growth,"locus YBR021W, strain FUR4, stronger effect = lower value",0.916 (inactive)
same,normalized growth,"locus YBR023C, strain chs3, stronger effect = lower value",0.972 (inactive)
same,normalized growth,"locus YBR171W, strain sec66, stronger effect = lower value",0.996 (inactive)
same,normalized growth,"locus YBR229C, strain ROT2, stronger effect = lower value",0.982 (inactive)
same,normalized growth,"locus YBR231C, strain swc5, stronger effect = lower value",0.922 (inactive)
same,normalized growth,"locus YBR279W, strain paf1, stronger effect = lower value",0.988 (inactive)
same,normalized growth,"locus YCL011C, strain gbp2, stronger effect = lower value",0.989 (inactive)
same,normalized growth,"locus YCL016C, strain dcc1, stronger effect = lower value",0.991 (inactive)
same,normalized growth,"locus YCL029C, strain bik1, stronger effect = lower value",0.958 (inactive)
same,normalized growth,"locus YCL061C, strain MRC1, stronger effect = lower value",0.989 (inactive)
same,normalized growth,"locus YCL069W, strain vba3, stronger effect = lower value",0.983 (inactive)
same,normalized growth,"locus YCR088W, strain abp1, stronger effect = lower value",0.996 (inactive)
same,normalized growth,"locus YDL005C, strain med2, stronger effect = lower value",0.991 (inactive)
same,normalized growth,"locus YDL035C, strain GPR1, stronger effect = lower value",0.975 (inactive)
same,normalized growth,"locus YDL040C, strain nat1, stronger effect = lower value",0.986 (inactive)
same,normalized growth,"locus YDL074C, strain BRE1, stronger effect = lower value",0.861 (inactive)
same,normalized growth,"locus YDL101C, strain DUN1, stronger effect = lower value",0.958 (inactive)
same,normalized growth,"locus YDL134C, strain PPH21, stronger effect = lower value",0.956 (inactive)
same,normalized growth,"locus YDL185W, strain tfp1, stronger effect = lower value",0.93 (inactive)
same,normalized growth,"locus YDL192W, strain arf1, stronger effect = lower value",0.965 (inactive)
same,normalized growth,"locus YDR001C, strain nth1, stronger effect = lower value",0.987 (inactive)
same,normalized growth,"locus YDR069C, strain doa4, stronger effect = lower value",0.981 (inactive)
same,normalized growth,"locus YDR101C, strain arx1, stronger effect = lower value",1 (inactive)
same,normalized growth,"locus YDR137W, strain rgp1, stronger effect = lower value",0.934 (inactive)
same,normalized growth,"locus YDR150W, strain NUM1, stronger effect = lower value",0.976 (inactive)
same,normalized growth,"locus YDR159W, strain sac3, stronger effect = lower value",0.974 (inactive)
same,normalized growth,"locus YDR162C, strain NBP2, stronger effect = lower value",0.948 (inactive)
same,normalized growth,"locus YDR195W, strain ref2",1 (inactive)
same,normalized growth,"locus YDR297W, strain sur2, stronger effect = lower value",0.98 (inactive)
same,normalized growth,"locus YDR318W, strain mcm21, stronger effect = lower value",0.936 (inactive)
same,normalized growth,"locus YDR334W, strain swr1, stronger effect = lower value",0.987 (inactive)
same,normalized growth,"locus YDR335W, strain msn5, stronger effect = lower value",0.995 (inactive)
same,normalized growth,"locus YDR388W, stronger effect = lower value",0.973 (inactive)
same,normalized growth,"locus YDR392W, strain spt3, stronger effect = lower value",0.646 (active)
same,normalized growth,"locus YDR502C, strain sam2, stronger effect = lower value",0.94 (inactive)
same,normalized growth,"locus YEL003W, strain gim4, stronger effect = lower value",0.968 (inactive)
same,normalized growth,"locus YEL037C, strain rad23, stronger effect = lower value",1 (inactive)
same,normalized growth,"locus YEL061C, strain CIN8 (second series), stronger effect = lower value",0.991 (inactive)
same,normalized growth,"locus YEL061C, strain CIN8, stronger effect = lower value",0.982 (inactive)
same,normalized growth,"locus YER015W, strain faa2, stronger effect = lower value",0.97 (inactive)
same,normalized growth,"locus YER016W, strain bim1, stronger effect = lower value",0.991 (inactive)
same,normalized growth,"locus YER110C, stronger effect = lower value",0.95 (inactive)
same,normalized growth,"locus YER111C, strain swi4, stronger effect = lower value",1 (inactive)
same,normalized growth,"locus YER155C, strain BEM2 (second series), stronger effect = lower value",0.846 (active)
same,normalized growth,"locus YER155C, strain BEM2, stronger effect = lower value",0.942 (inactive)
same,normalized growth,"locus YER167W, strain BCK2, stronger effect = lower value",0.993 (inactive)
same,normalized growth,"locus YFR010W, strain ubp6, stronger effect = lower value",1 (inactive)
same,normalized growth,"locus YGL078C, strain dbp3, stronger effect = lower value",0.961 (inactive)
same,normalized growth,"locus YGL086W, strain mad1, stronger effect = lower value",0.976 (inactive)
same,normalized growth,"locus YGL167C, strain pmr1, stronger effect = lower value",0.992 (inactive)
same,normalized growth,"locus YGL173C, strain kem1, stronger effect = lower value",0.982 (inactive)
same,normalized growth,"locus YGL227W, strain vid30, stronger effect = lower value",0.98 (inactive)
same,normalized growth,"locus YGL240W, strain doc1, stronger effect = lower value",0.985 (inactive)
same,normalized growth,"locus YGL248W, strain PDE1, stronger effect = lower value",0.935 (inactive)
same,normalized growth,"locus YGL253W, strain hxk2, stronger effect = lower value",0.97 (inactive)
same,normalized growth,"locus YGR135W, strain pre9, stronger effect = lower value",0.905 (inactive)
same,normalized growth,"locus YGR252W, strain gcn5, stronger effect = lower value",0.86 (inactive)
same,normalized growth,"locus YHR013C, strain ard1, stronger effect = lower value",0.968 (inactive)
same,normalized growth,"locus YHR027C, strain rpn1, stronger effect = lower value",0.991 (inactive)
same,normalized growth,"locus YHR030C, strain SLT2, stronger effect = lower value",0.972 (inactive) and 0.893 (inactive)
same,normalized growth,"locus YHR079C, strain IRE1 (second series), stronger effect = lower value",0.972 (inactive)
same,normalized growth,"locus YHR079C, strain IRE1, stronger effect = lower value",0.864 (inactive)
same,normalized growth,"locus YHR094C, strain hxt1, stronger effect = lower value",0.97 (inactive)
same,normalized growth,"locus YHR129C, strain ARP1, stronger effect = lower value",0.938 (inactive)
same,normalized growth,"locus YHR142W, strain chs7, stronger effect = lower value",0.951 (inactive)
same,normalized growth,"locus YHR200W, strain rpn10, stronger effect = lower value",0.959 (inactive)
same,normalized growth,"locus YIL066C, strain RNR3, stronger effect = lower value",0.994 (inactive)
same,normalized growth,"locus YIL073C, strain SPO22, stronger effect = lower value",0.852 (inactive)
same,normalized growth,"locus YIL125W, strain kgd1, stronger effect = lower value",0.991 (inactive)
same,normalized growth,"locus YIR030C, strain dcg1, stronger effect = lower value",0.955 (inactive)
same,normalized growth,"locus YJL092W, strain hpr5, stronger effect = lower value",1 (inactive)
same,normalized growth,"locus YJL095W, strain BCK1 (second series), stronger effect = lower value",0.992 (inactive)
same,normalized growth,"locus YJL095W, strain BCK1, stronger effect = lower value",0.884 (inactive) and 0.878 (active)
same,normalized growth,"locus YJL115W, strain asf1, stronger effect = lower value",0.989 (inactive)
same,normalized growth,"locus YJL129C, strain trk1, stronger effect = lower value",0.937 (inactive)
same,normalized growth,"locus YJL134W, strain LCB3, stronger effect = lower value",0.979 (inactive)
same,normalized growth,"locus YJL154C, strain vps35, stronger effect = lower value",0.997 (inactive)
same,normalized growth,"locus YJL164C, strain tpk1, stronger effect = lower value",0.98 (inactive)
same,normalized growth,"locus YJL166W, strain qcr8, stronger effect = lower value",0.953 (inactive)
same,normalized growth,"locus YJL168C, strain set2, stronger effect = lower value",0.97 (inactive)
same,normalized growth,"locus YJL187C, strain SWE1 (second series), stronger effect = lower value",0.927 (inactive)
same,normalized growth,"locus YJL187C, strain SWE1, stronger effect = lower value",1.01 (inactive)
same,normalized growth,"locus YJR043C, strain POL32, stronger effect = lower value",0.974 (inactive)
